# According to the OligoGym collection:
# Target: OSBPL11
# Test: pooled miR-30 sensor sort-seq; sequence = guide strand
# Conditions: shRNA
# Further: reference of the scale not given here.
row,Sequence,sensor-assay potency score (higher = more potent)
1,TTGTGCTTTACTTCAGCTGTAA,-0.271
2,TTACACACATCTTCCTCTCTGT,0.858
3,TAAATTAGTTCTTTTGCTCAGT,-0.186
4,TTTACTTCAGCTGTAACCCGAT,0.406
5,TTTACCACTTTGGTCTTGCTGC,-0.424
6,TTGACTTGGTCTCCTCTGCGAT,-0.7
7,TACATTCTGCATAAAATCCTGA,0.486
8,AATAGCTTCAGTATGATGCTGT,0.478

# Target: OSBPL2
# Test: as above
# Conditions: shRNA
row,Sequence,sensor-assay potency score (higher = more potent)
1,TTTTTGTCTTGAATGTGTCCTT,0.356
2,TTCTCTCTGCTTCTCCTCCAGC,-1
3,TAAATCTGAATCCTAAATCTTC,-0.577
4,TCTAAGTCAATCATTCCCGTGA,0.725
5,TTTAAAATCTCCACTGTCCCAT,-0.254
6,TAGAATTACATCCTTGATCAGG,-0.471
7,TTCAGGATGGTCCACACGCTGA,-1.77
8,TTTGTTTTTGTCTTGAATGTGT,0.222
9,TTTTGTCTTGAATGTGTCCTTC,0.333
10,TTAATTAGAATTACATCCTTGA,1.08
11,TTGAAGGCGATTGGCATCGTGA,-0.348
12,TTGAATGTGTCCTTCCACCTTG,-0.0307

# Target: OSBPL3
# Test: as above
# Conditions: shRNA
row,Sequence,sensor-assay potency score (higher = more potent)
1,TCTACTTTCATTAGAAAGCTGA,-0.307
2,TGAAGCTATAGTATTGCTCGTA,-0.222
3,TTGCTCTCCATACACAGGCAGA,-1.4
4,TACATTCATATAAACAATCAGG,-0.979
5,TAGAAGAATCTCTTATGCCAGC,-0.865
6,TTGGAGATAACAGAACTTCCTG,0.0622
7,TAAATCGAGTGTCAGTAGGTGG,-1.06
8,TTCTTCTCCGGGACTTCGCTTC,0.0582
9,TTCATCTCTGGAGTTTTCGGAT,-0.271
10,TATAGTATTGCTCGTAGCCTTT,-1.22
11,TTCTTTACAGACATCACTGAGA,0.168
12,TTCTTGATGACAATCTCTCCAT,-0.313

# Target: OSR1
# Test: as above
# Conditions: shRNA
row,Sequence,sensor-assay potency score (higher = more potent)
1,TTGGAGTGAATATATCTGTGGT,0.0172
2,TTCTTTTCTGGAGACAGCTTGG,-0.688
3,TTGTAGGACTTGGTGAAGTGGC,-0.656
4,TTTGGAGTGAATATATCTGTGG,-0.758
5,TAGGTTGTAGGACTTGGTGAAG,-1.09
6,TTTCCCACACTCTTGACACTTG,-0.209
7,TAGGACTTGGTGAAGTGGCGGC,0.00529
8,TATATCTGTGGTCTCGCAGGTG,0.107
